Assay outcomes: PubChem BioAssay, several laboratories
A selection: hits, their analogues and other compounds. The true share with any hit is near 3.9%.
Cardio protect = myocardial damage modulation in H9c2 cells; H9c2 cardiomyocytes, H2O2 injury protection, ATPLite, 2 h; protection from H2O2 cell death, % at 20 µM; hit rate 0.63% among 360,000; AID 588492;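 active = compounds giving at least 50% protection of heart cells from peroxide-induced death in the single-dose screen, raw or plate-pattern-corrected value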;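 note: 0% = DMSO wells with peroxide and 100% = DMSO wells without peroxide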
UBC9 SUMO inh = blocks human SUMOylation mediated by UBC9. P63279. HTRF SUMOylation assay, SAE1/SAE2 + UBC9, in vitro. inhibition, % at 35 µM. hit rate 0.36% among 290,000; in the data active = inhibition above about 50%, passing the limit was not always enough
NTR1 ag = NTR1 (human) agonism | P30989 | NTR1-U2OS beta-arrestin-GFP spot imaging, agonist mode | activation, % at 20 µM | hit rate 0.17% among 330,000;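 active = activation at or above 40% of the spot to cytoplasm intensity ratio, with at least 20 cells analyzed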;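 note: 0% = DMSO without peptide and 100% = 100 nM NTR1 peptide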
Target sequence (P30989 whole entry, looked up): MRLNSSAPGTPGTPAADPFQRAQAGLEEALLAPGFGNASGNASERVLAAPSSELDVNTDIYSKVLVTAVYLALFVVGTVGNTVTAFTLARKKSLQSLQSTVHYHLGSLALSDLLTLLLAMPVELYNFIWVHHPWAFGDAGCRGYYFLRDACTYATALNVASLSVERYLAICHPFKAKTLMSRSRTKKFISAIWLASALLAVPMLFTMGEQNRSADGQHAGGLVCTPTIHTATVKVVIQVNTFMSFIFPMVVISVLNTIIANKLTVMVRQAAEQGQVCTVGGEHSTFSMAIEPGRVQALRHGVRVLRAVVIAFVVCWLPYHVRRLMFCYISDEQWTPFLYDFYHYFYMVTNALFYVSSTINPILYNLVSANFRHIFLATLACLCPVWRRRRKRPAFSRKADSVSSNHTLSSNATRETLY
ALR H2O2 inh = human ALR oxidase inhibition via reduced H2O2. P55789. purified ALR, DTT oxidation, H2O2 HRP-luminol luminescence. inhibition, % (no concentration beside the values). hit rate 3.8% among 290,000;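 active = mean replicate inhibition above about 79%, with every replicate also reaching it, limit read from the data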
Target sequence (P55789 whole entry, looked up): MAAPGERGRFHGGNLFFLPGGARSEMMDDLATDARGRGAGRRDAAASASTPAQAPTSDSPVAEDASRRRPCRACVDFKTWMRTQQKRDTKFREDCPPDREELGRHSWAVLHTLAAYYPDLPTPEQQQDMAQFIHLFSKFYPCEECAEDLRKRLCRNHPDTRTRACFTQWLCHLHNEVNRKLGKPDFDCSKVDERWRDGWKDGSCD
NTR1 ag conf = confirmation of agonists of human NTR1; shares compounds with NTR1 ag; NTR1-U2OS beta-arrestin-GFP translocation imaging; activation, % at 20 µM; hit rate 38% among 480; AID 504550;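 active = mean activation at 20 µM of at least 40%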;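 note: 0% = DMSO without peptide and 100% = 100 nM NTR1 peptide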
The depositor's hits bear a star; . = no result given.

SMILES | Cardio protect | UBC9 SUMO inh | NTR1 ag | ALR H2O2 inh | NTR1 ag conf
OC(CNCC(c1ccc(Cl)cc1Cl)c1c[nH]c2ccccc12)c1ccccc1 (stereo not given) | -24 | -37 | 59* | -46 | 44*
O=[N+]([O-])c1ccc(C(O)CN2CCN(c3ccccc3)CC2)cc1 (stereo not given) | -3 | 1 | 0 | 7 | .
C[C@H](NC(=O)c1[nH]cnc1C(=O)Nc1ccc(Cl)cc1)c1ccccc1 | -25 | . | 51* | -14 | 20
C=C(C)COc1ccc(-c2nc(N)ncc2-c2ccc(Cl)cc2)c(O)c1 | -8 | -14 | 70* | -19 | 26
CCN(C(=O)COC(=O)/C=C/c1ccc(OC(F)F)c(OC)c1)C1CCS(=O)(=O)C1 (stereo not given) | 7 | . | 2 | 3 | .
CC1CCCCC1NC(=O)COC(=O)c1ccc2c(c1)OCCO2 (stereo not given) | -2 | . | 16 | 0 | .
COc1ccc(NS(=O)(=O)c2ccc3oc(SC4CCOC4=O)nc3c2)cc1 (stereo not given) | -35 | 11 | 68* | 5 | .
Cc1cc2ccccc2c(=O)n1CC(=O)Nc1ccc2c(c1)OCCO2 | 16 | -19 | 46* | -7 | -6
Cc1ccc(-c2nc(Nc3ccc(O)cc3)c3ccccc3n2)cc1 | -7 | -24 | 42* | 31 | 37
CC(Sc1nc(-c2ccccc2)cc(C(F)(F)F)n1)C(=O)Nc1sc2c(c1C(N)=O)CCC2 (stereo not given) | 5 | 12 | 4 | -17 | .
CCN(Cc1ccccc1)C(=O)c1cc(-c2ccc(OC)c(OC)c2)nc2ccccc12 | 19 | 11 | 5 | -4 | .
Cc1csc(NC(=O)CSc2ccc3nnc(CCNS(=O)(=O)c4ccccc4)n3n2)n1 | 6 | 5 | 0 | 12 | .
CC(C)C[C@H]1CN=C(N(C)C)N1CC1CCCC1 | -13 | . | -2 | . | .
Cc1ccc(N2CCN(S(=O)(=O)N3CCCCC3)CC2)cc1C | -2 | 1 | 3 | 3 | .
CCOc1cc(N2CCOCC2)c(OCC)cc1NC(=O)c1nn(CC)c(=O)c2ccccc12 | 54* | . | 45* | -76 | 37
CC(C)C[C@H]1CN=C(Nc2ccccc2)N1CC1CCCC1 | -10 | 8 | -2 | 0 | .
COCCNC(=O)CN1CCOc2ccccc21 | -6 | 5 | 4 | . | .
Cc1[nH]c2ccccc2c1/C=N/Nc1ccccc1[N+](=O)[O-] | -9 | -46 | 40* | 13 | 10
CC1=C(C(=O)OCC(C)C)C(c2ccsc2)NC(=O)N1 (stereo not given) | 2 | 0 | 2 | -5 | .
Cn1ncc2c(Nc3ccc(Br)cc3)nc(Nc3ccc(Br)cc3)nc21 | -4 | -6 | 31 | 0 | .
CC1CCCC(NCC(O)COC(c2ccc(F)cc2)c2ccc(F)cc2)C1C (stereo not given) | -32 | 1 | 52* | -22 | 27
COC(=O)c1c(NC(=O)COC(=O)c2ccc(O)cc2)sc2c1CCCCC2 | -19 | -14 | 43* | -3 | 33
CCCCC(=O)Nc1ccccc1N1CCN(c2ccccc2)CC1 | -1 | -7 | 6 | 74 | .
CC(C)c1nnc(NC(=O)c2ccc3ccccc3c2)s1 | -1 | -9 | 45* | -11 | 21
Cc1cccc(NC(=O)c2nc[nH]c2C(=O)N[C@@H](CC(C)C)C(=O)OC(C)(C)C)c1 | 9 | -17 | 52* | -6 | 24
SMILES | Cardio protect | UBC9 SUMO inh | NTR1 ag | ALR H2O2 inh | NTR1 ag conf
Oc1ccc(/C=N/N2CCN(C3c4ccccc4-c4ccccc43)CC2)c(O)c1 | -5 | 2 | 43* | 9 | 6
Cc1ccc(C)c(CN2CCC(CNC(=O)Nc3ccc(C)c(C)c3)CC2)c1 | 0 | -6 | 2 | 0 | .
COc1ccc2ccccc2c1/C=N/Nc1cccc(C(=O)O)c1 | 4 | 22 | 0 | -11 | .
N#Cc1c(N(CCO)CCO)nc(N)c2c(N)nc3c(c12)CC(=O)N3Cc1cccs1 | 2 | 99 | 1 | -33 | .
CCCCNc1c(-c2ccc(OC)c(SC(C)CC)c2)nc2ccc(C)cn12 (stereo not given) | -20 | . | 51* | 19 | 72*
COc1ccc2[nH]c(=O)c(CN(Cc3nnnn3Cc3ccc(F)cc3)CC3CCCO3)cc2c1 (stereo not given) | 32 | 10 | 1 | -31 | .
O=C(CNC(=O)c1ccccn1)N/N=C/c1ccc2c(c1)OCO2 | -3 | -5 | 1 | 72 | .
COc1cc(S(=O)(=O)N2CCOCC2)cc(C(=O)c2nccn2C)c1OC | 0 | 4 | 0 | 36 | .
COC(=O)c1ccccc1NC(=O)CCC(=O)N1CCSc2ccccc21 | 12 | 3 | 2 | -3 | .
O=C(CN(C(=O)CCC(=O)Nc1ccccn1)C1CCCC1)NCc1ccc(F)cc1 | -1 | 11 | 2 | 0 | .
Cc1ccc(-n2nnc3c(=O)oc4ccccc4c32)cc1 | -17 | 22 | 58* | -5 | 20
CCNC(=S)NNc1ccccc1 | -5 | 1 | 0 | 64 | .
O=C(CCl)N(c1ccccc1)c1c[nH]c2ccccc12 | -18 | 17 | 2 | 62 | .
CN(C)/C=N/c1nc2nccc(-c3cccc(Cl)c3)n2n1 | -3 | 50* | 0 | -3 | .
Cc1cccc(N2CCN(C(=O)C3CCN(c4ncnc5c4nc4n5CCCCC4)CC3)CC2C)c1 (stereo not given) | 6 | -4 | 55* | 34 | 31
Cc1ccc(C)c(NC(=O)CSc2nc3c(c(=O)n2C)SC(C)C3)c1 (stereo not given) | -14 | -7 | 1 | 48 | .
CC(C)C[C@H](NC(=O)c1[nH]cnc1C(=O)Nc1ccc(Cl)cc1)C(=O)OC(C)(C)C | 6 | -20 | 56* | 0 | 32
COc1ccc(/C=N/NC(=O)c2ccn[nH]2)cc1COc1ccc(Cl)cc1 | 63* | 10 | 2 | 0 | .
CCOC(=O)CCc1c(C)c(C#N)c2nc3ccccc3n2c1-n1ccnc1 | 8 | 25 | 1 | 4 | .
CN(C)S(=O)(=O)c1ccc(-c2csc(N/N=C/c3ccco3)n2)cc1 | -7 | 12 | 71* | -1 | 78*
CC1N=C2c3ccccc3N=C(SCc3cc(=O)n4cc(Cl)ccc4n3)N2C1=O (stereo not given) | 16 | 7 | 52* | 12 | 4
Cc1[nH]c2ccccc2c1C(=O)CSc1nc2cc(S(=O)(=O)N3CCCCC3)ccc2o1 | -11 | -18 | 2 | -8 | .
COc1ccc(CNC(=O)CN(C(=O)c2snc(C(N)=O)c2N)c2cccc(F)c2)cc1 | -2 | 4 | 0 | . | .
COc1ccc(C(CCN2CCCCC2)c2c(OC)cc(OC)c3c(-c4ccccc4)cc(=O)oc23)cc1 (stereo not given) | -8 | 8 | 42* | -53 | 41*
Cc1ccc(S(=O)(=O)Nc2ccc3c4c(cccc24)CC3)c(C)c1 | -24 | . | 41* | . | 0
COc1cc(/C=N/NC(=O)C2=NNC(=O)C2C)ccc1O (stereo not given) | -1 | 10 | 1 | 98* | .
